The nature of experiment [1]: HepG2 liver cancer cell viability effects, profiling panel, resazurin fluorescence, 24 h, PK04 Diversity Set (AID 1172). Further: test concentration not given here. To be noted: higher = more signal. (Alamar Blue is a resazurin reagent that responds to reducing activity.)
Experiment [2] in a line: basal S. cerevisiae growth modulation, no modifier, primary screen, OD600, strain BY4716, 24 h, basal condition (AID 1173). To be noted: OD600, 24 h, higher = more signal, called active from +8 up or from −8 down.
Experiment [3] can be described thus: MM1S myeloma cell viability, profiling panel, resazurin fluorescence, basal, 24 h, PK04 Diversity Set (AID 1174).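 Further: MM1S multiple myeloma cell line; test concentration not given here.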 Particulars: higher = more signal, called active from +8 up or from −8 down.
Experiment [4] has as its target Dihydroorotate dehydrogenase (quinone), mitochondrial (Plasmodium falciparum (isolate 3D7)) (UniProt Q08210). In words: PfDHODH enzyme inhibitors, primary screen, biochemical, C-terminal His tag, absorbance 600 nm (AID 1175).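 Further: recombinant parasite enzyme with a five histidine tag at its C terminus; test concentration not given here.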 Particulars: DCIP absorbance 600 nm, higher = more signal, called active from +8 up or from −8 down.
The nature of experiment [5]: P. aeruginosa biofilm formation inhibitors, primary screen, strain PAO1, LB-PBS medium, absorbance 600 nm (AID 1176). Further: test concentration not given here. Particulars: P. aeruginosa PAO1 growth/biofilm, A600, 12 h; higher = more signal.
Experiment [6] in a line: S. cerevisiae RM11-1a growth modifiers, primary screen, strain RM11-1a, OD600, basal, 24 h (AID 1177).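 Further: cultures grown under basal conditions with no added stressor; test concentration not given here.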 To be noted: OD600, 24 h, higher = more signal, called active from +8 up or from −8 down.
Experiment [7] can be described thus: E. coli acrAB mutant growth effects, primary screen, E. coli filamentation inducers, strain DRC39, OD650, 24 h (AID 1178).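 Further: growth measured as culture turbidity by optical density at 650 nm; test concentration not given here.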 Particulars: higher = more signal, called active from +8 up or from −8 down.
Experiment [8] can be described thus: E. coli acrAB mutant growth effects, primary screen, E. coli filamentation inducers, strain DRC39, OD650, 48 h (AID 1179).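 Further: screen aims at cell division blockers that make cells filament.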 Particulars: E. coli DRC39 delta-acrAB growth, higher = more signal, called active from +8 up or from −8 down.
Experiment [9] in a line: RPMI8226 myeloma cell viability, profiling panel, resazurin fluorescence, basal, 24 h, PK04 Diversity Set (AID 1180).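 Further: RPMI8826 multiple myeloma cell line at 5000 cells per well; test concentration not given here.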 To be noted: higher = more signal.
In experiment [10] the target is E3 ubiquitin-protein ligase XIAP (Homo sapiens) (UniProt P98170). In words: XIAP binders, primary screen, biophysical, small-molecule microarray, fluorescence 635 nm (AID 1181).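 Further: score merges 667 nm emission and signal to noise over triplicate slides.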 To be noted: small-molecule microarray binding, higher = more signal.
Chain of E3 ubiquitin-protein ligase XIAP (Homo sapiens) (P98170 whole entry, looked up): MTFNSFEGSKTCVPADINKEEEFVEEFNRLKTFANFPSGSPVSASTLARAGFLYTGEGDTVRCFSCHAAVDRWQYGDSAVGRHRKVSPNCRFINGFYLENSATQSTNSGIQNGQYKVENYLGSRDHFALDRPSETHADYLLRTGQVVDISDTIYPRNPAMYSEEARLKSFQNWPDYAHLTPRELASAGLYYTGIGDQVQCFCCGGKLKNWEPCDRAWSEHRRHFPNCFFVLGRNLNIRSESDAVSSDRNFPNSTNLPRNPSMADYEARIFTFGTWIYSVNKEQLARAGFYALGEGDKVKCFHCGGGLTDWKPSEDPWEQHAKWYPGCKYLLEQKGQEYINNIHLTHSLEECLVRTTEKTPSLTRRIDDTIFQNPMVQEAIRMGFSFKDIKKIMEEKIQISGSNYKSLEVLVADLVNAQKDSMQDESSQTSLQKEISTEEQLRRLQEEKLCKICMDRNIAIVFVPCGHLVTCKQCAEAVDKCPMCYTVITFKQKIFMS

Structures are written as SMILES. Active and inactive are the calls of the source. Unless noted, how the calls were made is not given here.

Chain of Dihydroorotate dehydrogenase (quinone), mitochondrial (Plasmodium falciparum (isolate 3D7)) (Q08210 whole entry, looked up): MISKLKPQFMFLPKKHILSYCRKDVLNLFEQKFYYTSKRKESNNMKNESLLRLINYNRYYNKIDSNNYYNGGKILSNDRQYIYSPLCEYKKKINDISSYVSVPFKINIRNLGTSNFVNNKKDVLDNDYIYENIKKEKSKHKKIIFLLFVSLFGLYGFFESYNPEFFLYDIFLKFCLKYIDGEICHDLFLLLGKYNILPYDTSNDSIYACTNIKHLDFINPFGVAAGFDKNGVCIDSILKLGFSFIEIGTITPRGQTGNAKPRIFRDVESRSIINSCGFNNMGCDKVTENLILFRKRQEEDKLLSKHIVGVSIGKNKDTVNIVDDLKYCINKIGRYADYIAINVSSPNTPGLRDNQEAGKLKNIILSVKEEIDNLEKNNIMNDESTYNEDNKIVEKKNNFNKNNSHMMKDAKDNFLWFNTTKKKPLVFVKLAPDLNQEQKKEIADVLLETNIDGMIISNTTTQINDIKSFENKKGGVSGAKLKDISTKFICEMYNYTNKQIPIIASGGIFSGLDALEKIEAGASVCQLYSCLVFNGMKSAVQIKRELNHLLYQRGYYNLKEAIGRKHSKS

As to `COCCCNC(=O)[C@]1(CCS(=O)(=O)c2ccccc2)N=C(c2ccc(OCCCO)cc2)O[C@@H]1c1ccccc1N=[N+]=[N-]`, the z-score in [1] was 0.129; in [2], 0.0817 (inactive); in experiment [3], -0.458 (inactive); in [5], 0.413 (inactive); in experiment [6], 0.771 (inactive); in experiment [7], 0.357 (inactive). Moreover, the z-score in experiment [8] is 0.0059 (inactive); in experiment [9], -0.998. In addition, the figures for the composite z-score in experiment [4] and in experiment [10] were 0.887 (inactive) and -0.199, respectively.
For the compound `CC(C)C[C@@H]1NC(=O)[C@@H]2C[C@H](C(=O)NCCCCCN)[C@H](c3ccc(O)cc3)N2C1=O`, the z-score in experiment [1] is -1.3; in experiment [2], 0.732 (inactive); in experiment [3], -0.205 (inactive); in experiment [5] it was -0.226 (inactive); in [6], 1.04 (inactive); in experiment [7], -0.496 (inactive). Also, the z-score in experiment [8] is -0.728 (inactive); in experiment [9], -0.354. Further, the composite z-score in experiment [4] is 0.582 (inactive); in experiment [10], 0.0015.
Consider `[N-]=[N+]=NCc1ccccc1[C@H]1OC(c2ccc(OCCCO)cc2)=N[C@@]1(CCS(=O)(=O)c1ccccc1)C(=O)NCC(O)CO` (stereo not given in full), for which the z-score is 0.044 in [1]; 0.323 (inactive) in experiment [2]; -0.315 (inactive) in [3]; 1.76 (inactive) in experiment [5]; 1.64 (inactive) in [6]; 0.852 (inactive) in experiment [7]. Also, the results for the z-score in experiment [8] and in experiment [9] were -0.679 (inactive) and 0.0345, respectively. Further, the composite z-score in experiment [4] is 1.09 (inactive); in [10], -0.0553.
Regarding `C=C(/C(=C/C[C@@H](OC(C)=O)c1cccc(OCCO)c1)c1cc(C(=O)OC)ccc1OC)C(C)C`, the z-score in experiment [1] is 1.47; in experiment [2], -0.0321 (inactive); in experiment [3], 0.172 (inactive); in experiment [5], -0.153 (inactive); in [6], 0.258 (inactive); in [7] it was 0.233 (inactive). In addition, the z-score was 0.547 (inactive) in experiment [8] and 0.883 in experiment [9]. Also, the composite z-score in [4] is -1.4 (inactive); in experiment [10] it was -0.0622.
With `COC(=O)[C@@]1(Cc2ccccc2)[C@@H]2C(=CC(=O)[C@H]2CC(=O)C(=O)N(C)C)CN1C(=O)c1ccccc1`, the z-score was -1.24 in experiment [1]; 0.292 (inactive) in experiment [2]; -5.19 (inactive) in experiment [3]; -0.0856 (inactive) in [5]; -0.224 (inactive) in experiment [6]; 0.677 (inactive) in experiment [7]. Further, the z-score in experiment [8] was -0.0631 (inactive); in [9], -5.21. Also, the values for the composite z-score in [4] and in experiment [10] were -0.435 (inactive) and 0.0239, respectively.
With `CC(C)C(=C=CC[C@H](O)c1cccc(OCCO)c1)C[C@H](O)c1cc(Cl)cc(Cl)c1O`, the z-score was 0.84 in [1]; -4.38 (inactive) in experiment [2]; 0.0849 (inactive) in [3]; 0.33 (inactive) in experiment [5]; 0.233 (inactive) in experiment [6]; 0.889 (inactive) in experiment [7]. Also, the z-score in [8] was 0.709 (inactive); in [9] it was 1.61. Further, the composite z-score in [4] was -0.0151 (inactive); in experiment [10], -0.16.
On to `COc1cccc(/C=C/C=O)c1`, for which the z-score in experiment [1] is 0.445; in [2] it was -6.49 (inactive); in [3], -0.687 (inactive); in experiment [5] it was -0.131 (inactive); in experiment [6], 0.0721 (inactive); in experiment [7], 0.635 (inactive). In addition, the z-score in experiment [8] was 0.403 (inactive); in experiment [9], 0.884. For the same compound, the composite z-score in [4] was -0.0136 (inactive); in [10] it was -0.0224.
Turning to `Cc1ccc(S[C@]2(C(=O)O)CC(=O)N(C3Cc4ccccc4C3)[C@@H]2c2ccc(CO)cc2)cc1`, the z-score in experiment [1] was -0.684; in experiment [2] it was -0.528 (inactive); in experiment [3], -0.444 (inactive); in experiment [5] it was 1.15 (inactive); in experiment [6], -0.157 (inactive); in experiment [7], -0.185 (inactive). The values for the z-score in [8] and in experiment [9] were -0.108 (inactive) and -0.396, respectively. The composite z-score in experiment [4] was -1.03 (inactive); in experiment [10] it was -0.205.
On to `C=CCC(OC(C)=O)[C@@H]1[C@@H](N(Cc2cccc3ccccc23)C(=O)c2cccc3ccccc23)c2cc(OCCCO)ccc2N1C(=O)c1ccc(-c2ccccc2)cc1` (stereo not given in full), for which the z-score is -0.333 in experiment [1]; 0.134 (inactive) in experiment [2]; -1 (inactive) in [3]; -0.309 (inactive) in [5]; -0.56 (inactive) in [6]; 0.161 (inactive) in [7]. The z-score is -0.123 (inactive) in [8] and -0.569 in experiment [9]. Also, the composite z-score is 0.136 (inactive) in experiment [4] and -0.232 in experiment [10].
Take `O=C1c2ccccc2[C@](Cc2ccccc2I)(C(=O)NCC(F)(F)F)[C@H](c2ccc(CO)cc2)N1C1CCCCC1`: the z-score is -0.46 in experiment [1]; -0.754 (inactive) in experiment [2]; 0.247 (inactive) in experiment [3]; 0.127 (inactive) in [5]; 0.234 (inactive) in [6]; 0.739 (inactive) in experiment [7]. The figures for the z-score in experiment [8] and in experiment [9] were 0.743 (inactive) and -0.581, respectively. The composite z-score in experiment [4] is -1.11 (inactive); in experiment [10] it was 0.129.
On to `O=C1C2C=CC(C(O)c3ccc(Br)cc3)N(Nc3ccccc3F)C2C(=O)N1c1ccccc1` (stereo not given), for which the z-score in experiment [1] was 0.732; in experiment [2], -2.45 (inactive); in experiment [3], -0.18 (inactive); in [5], 0.629 (inactive); in [6], -1.17 (inactive); in experiment [7] it was 0.774 (inactive). The z-score in experiment [8] is 2.06 (inactive); in experiment [9], 0.489. For the same compound, the composite z-score is 0.356 (inactive) in experiment [4] and 0.0933 in experiment [10].
Consider `O=C1O[C@H](c2ccccc2)[C@H](c2ccccc2)N2[C@H]1[C@@H](C(=O)NC[C@H](O)c1ccccc1)[C@]1(C(=O)Nc3ccc(C#CCCO)cc31)[C@H]2c1ccc(OCCO)cc1`, for which the z-score in experiment [1] was -0.468; in [2], 1.62 (inactive); in experiment [3], -0.0793 (inactive); in experiment [5], 2.31 (inactive); in [6], 3.46 (inactive); in experiment [7] it was 0.541 (inactive). The z-score was 0.721 (inactive) in experiment [8] and -0.821 in experiment [9]. Besides, the composite z-score in experiment [4] was -1.33 (inactive); in experiment [10], 0.283.
Regarding `COCCOC(=O)N1C(=O)[C@@]2(c3cc(C#CC4=CCCCC4)ccc31)[C@H](c1ccc(OCCO)cc1)N1[C@H](c3ccccc3)[C@H](c3ccccc3)OC(=O)[C@H]1[C@@H]2C(=O)N1CCN(c2ncccn2)CC1`, the z-score in experiment [1] is 0.205; in experiment [2], 1.7 (inactive); in experiment [3] it was 0.0789 (inactive); in [5] it was 2.28 (inactive); in [6], 1.78 (inactive); in [7], -0.294 (inactive). The z-score in experiment [8] is 0.0375 (inactive); in [9], 0.621. Also, the values for the composite z-score in [4] and in experiment [10] were -1.42 (inactive) and 0.0219, respectively.

The record behind these values is PubChem BioAssay.
